DT40 TDP1 CPT = qHTS for Inhibitors of human tyrosyl-DNA phosphodiesterase 1 (TDP1): qHTS in cells in presence of CPT | chicken DT40 Tdp1-/-;hTDP1 cells + 20 nM CPT, ATP luminescence, 48 h | Potency, µM (highest dose often 46.2 µM), hits mostly inhibitors | 420,000 compounds, 12% hits | AID 686979, 2013; further: nearly all actives have a fitted effect of over 55% in size
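Cell growth measured by CellTiter-Glo luminescence after a minimum 48 h, 37 C compound exposure with 20 nM CPT in Tdp1-knockout DT40 cells stably expressing hTDP1, seeded 400/well; qHTS titration format.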
HT1080-NT tox = qHTS for induction of synthetic lethality in tumor cells producing 2HG: qHTS for the HT-1080-NT fibrosarcoma cell line; 360,000 compounds, 1.6% hits; Potency, µM (highest dose often 46.1 µM), actives largely listed as cytotoxic; HT-1080-NT fibrosarcoma viability, CellTiter-Glo ATP luminescence, 48 h;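 further: NT is the 2HG producing partner of a matched IDH1 knockdown line; nearly all actives have a fitted effect of over 55% in size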
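Toxicity toward the 2HG-producing NT line was scored as %Activity, normalised to DMSO and no-cell wells, from CellTiter-Glo luminescence after 48 hours' treatment.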
IL-1B inflam inh = qHTS for Inhibitors of Inflammasome Signaling: IL-1-beta AlphaLISA Primary Screen. THP-1 LPS/ATP IL-1B secretion, AlphaLISA, 16 h; stronger effect = lower value. activity change, % at 57.5 µM. 360,000 compounds, 4.7% hits; in the data active means activity change below about -50%; inconclusive means mostly about -30% to -49%
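THP-1 cells pretreated 1 hr with compounds (up to 57.5 uM final), then stimulated with LPS (250 ng/mL final) plus ATP (1.25 mM final); secreted IL-1B measured by AlphaLISA after 16 hr, decreased signal indicating inhibition.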
HT1080 IDH1KD tx = qHTS for induction of synthetic lethality in tumor cells producing 2HG: qHTS for the HT-1080-IDH1KD cell line; Potency, µM (highest dose often 46.1 µM), hits mostly cytotoxic; 360,000 compounds, 2% hits; HT-1080 IDH1 knockdown viability, ATP luminescence, 48 h; AID 686971, 2013
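Luminescent ATP read-out (CellTiter-Glo, 10 min at room temperature) after 48 h compound exposure at 37 °C gave viability of IDH1-knockdown HT-1080 cells. Activity was normalised to DMSO and cell-free wells, then fitted as concentration-response curves.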
DT40 TDP1 no CPT = qHTS for Inhibitors of human tyrosyl-DNA phosphodiesterase 1 (TDP1): qHTS in cells in absence of CPT; Potency, µM (series often up to 46.2 µM), usual class: inhibitors; 420,000 compounds, 15% hits; DT40 Tdp1-/- hTDP1 cells, no CPT, ATP luminescence, 48 h; further: nearly all actives have a fitted effect of over 55% in size
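Chicken DT40 Tdp1-/- cells stably complemented with human TDP1 were seeded at 400 cells/well with DMSO in place of 20 nM camptothecin. After compound pinning, cells grew at least 48 hr at 37 °C; viability read by CellTiter-Glo luminescence.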
Large screens that a line does not name were inactive. Sampled rows, rich in hits. Any-hit rate of the full collection: about 19%. Unless noted, the call rests on the fitted dose curve; in most records, active means well fitted curve in the direction sought with a large enough effect; inconclusive means small, poorly fitted or top-dose-only effect, or another doubt; inactive means no such curve, though single readings can be large; an effect the other way counts as inactive or inconclusive.

S=C(Nc1ccc(Cl)cc1Cl)NC1CCN(Cc2ccccc2)CC1	DT40 TDP1 CPT 20.6µM, DT40 TDP1 no CPT 16.4µM
COc1cccc(/C=N/NC(=O)c2csc(-n3nc(C)cc3C(F)(F)F)n2)c1	DT40 TDP1 no CPT inconclusive
COC(=O)[C@@]12C[C@@H](CC(=O)NCc3cccc4ccccc34)C(=O)N(Cc3ccc4c(c3)OCO4)C1=CCC(C)(C)C2	DT40 TDP1 CPT inconclusive, HT1080-NT tox inconclusive, IL-1B inflam inh -87, HT1080 IDH1KD tx inconclusive, DT40 TDP1 no CPT 13µM
Cc1ccc(S(=O)(=O)N2[C@H](CC(=O)c3ccc(F)cc3)OC[C@@H]2C(C)C)cc1	DT40 TDP1 CPT inconclusive, DT40 TDP1 no CPT inconclusive
O=C(NC1CCN(Cc2ccccc2)CC1)c1ccc(Cl)cc1Cl	DT40 TDP1 no CPT inconclusive
c1csc(CNc2ncnc3nc[nH]c23)c1	DT40 TDP1 CPT inconclusive, DT40 TDP1 no CPT inconclusive
COc1cccc(CNC(=O)C(=O)NCC(c2cccs2)S(=O)(=O)c2cccs2)c1 (centres undefined)	DT40 TDP1 CPT inconclusive, DT40 TDP1 no CPT 21µM (no result: HT1080-NT tox, IL-1B inflam inh, HT1080 IDH1KD tx)
Cc1nc(N2CCN(Cc3nc4ccccc4[nH]3)CC2)c2oc3ccccc3c2n1	DT40 TDP1 CPT inconclusive, IL-1B inflam inh inconclusive, HT1080 IDH1KD tx inconclusive, DT40 TDP1 no CPT 18µM
Nc1nc(N)nc(-c2ccc(Oc3ccccc3)cc2)n1	none
Cc1cccc(-n2ccc(=O)c(C(=O)Nc3ccc(S(=O)(=O)N4CCOCC4)cc3)n2)c1	DT40 TDP1 CPT inconclusive, DT40 TDP1 no CPT 23µM
CC1(C)CC2(C)OC(=N)C1(C#N)C2(C#N)C#N (centres undefined)	DT40 TDP1 CPT inconclusive, HT1080-NT tox inconclusive, IL-1B inflam inh -101, HT1080 IDH1KD tx inconclusive, DT40 TDP1 no CPT 15µM
CCOC(=O)C1CCCN(S(=O)(=O)c2ccc(S(N)(=O)=O)cc2)C1 (centres undefined)	DT40 TDP1 no CPT inconclusive
O=C(Nc1ccc(S(=O)(=O)NCCc2ccccc2)cc1)c1ccco1	DT40 TDP1 no CPT inconclusive
O=c1[nH]nc(Cc2ncc(C(F)(F)F)cc2Cl)c2ccccc12	DT40 TDP1 CPT inconclusive, DT40 TDP1 no CPT 16µM
CC(C)Cc1ccc(C(C)CC2=CCC(CN(C)C)C2=O)cc1 (centres undefined)	DT40 TDP1 CPT 4.6µM, HT1080-NT tox inconclusive, HT1080 IDH1KD tx inconclusive, DT40 TDP1 no CPT 4.6µM
CC12CN3CC(C)(CN(C1)C3c1ccc([N+](=O)[O-])o1)C2=O (centres undefined)	none
CCN(CC)c1ccc(/C=C2\SC(=O)N(C(C)C)C2=O)o1	DT40 TDP1 CPT 0.92µM, HT1080-NT tox 16.4µM, IL-1B inflam inh -98.8, HT1080 IDH1KD tx 7.31µM, DT40 TDP1 no CPT 2.06µM
Cc1occc1C(=O)N/N=C/c1ccc2c(c1)OCO2	DT40 TDP1 CPT inconclusive, HT1080-NT tox 9.2µM, HT1080 IDH1KD tx 8.2µM, DT40 TDP1 no CPT inconclusive
CCCCCC(=O)N1C[C@H](O)[C@@H](n2cc(-c3ccc(F)cc3)nn2)C[C@@H]1c1ccc(OC)cc1	DT40 TDP1 CPT inconclusive, IL-1B inflam inh inconclusive, DT40 TDP1 no CPT inconclusive
CCCC1(CCC)NC(=O)N(CC(=O)c2cc(C)n(-c3ccc4c(c3)OCO4)c2C)C1=O	DT40 TDP1 CPT inconclusive, DT40 TDP1 no CPT 20.6µM
CCN(Cc1ccncc1)C(=O)c1cc(Br)cc(Br)c1O	none
O=C1c2ccccc2NC(c2ccccc2OCc2ccccc2)N1Cc1ccco1 (centres undefined)	DT40 TDP1 CPT 11µM, DT40 TDP1 no CPT 10µM (no result: HT1080-NT tox, IL-1B inflam inh, HT1080 IDH1KD tx)
CCCCN1C(=O)C2(OCCCO2)c2cccc(C)c21	none
O=C(O)c1ccccc1NC(=O)C(c1ccccc1)c1ccccc1	none
COc1ncc2nc(-c3ccc(F)cc3)c(=O)n(-c3ccccc3)c2n1	none (no result: HT1080-NT tox, IL-1B inflam inh, HT1080 IDH1KD tx)
CCc1nnc(NC(=O)c2cccc(S(=O)(=O)N3CCN(C)CC3)c2)s1	DT40 TDP1 CPT inconclusive, DT40 TDP1 no CPT inconclusive
COc1cc2ccccc2cc1C(=O)N(CCN(C)C)c1nc2c(OC)ccc(OC)c2s1	DT40 TDP1 CPT inconclusive, HT1080-NT tox 16µM, IL-1B inflam inh -53, HT1080 IDH1KD tx inconclusive, DT40 TDP1 no CPT inconclusive
O=C(Nc1cc([N+](=O)[O-])ccc1F)c1ccc2ccccc2c1	DT40 TDP1 CPT inconclusive, DT40 TDP1 no CPT inconclusive
COc1ccccc1NC(=O)c1cc(C)nc2ccccc12	DT40 TDP1 no CPT inconclusive
Cc1[nH]c2ccccc2c1C(c1ccccn1)N1CCC(C(N)=O)CC1 (centres undefined)	DT40 TDP1 CPT 20.6µM, DT40 TDP1 no CPT 18.4µM
Cc1ccccc1OC(C)C(=O)N1CCN(c2ccccn2)CC1 (centres undefined)	none
NCCCn1c(C(=O)c2cc(Cl)c(N)c(Cl)c2)c2ccc([N+](=O)[O-])cc2[n+]1[O-]	DT40 TDP1 CPT 0.651µM, HT1080-NT tox inconclusive, DT40 TDP1 no CPT 0.517µM
CCOC(=O)[C@]12CCCC=C1N(Cc1ccc3c(c1)OCO3)C(=O)[C@H](CC(=O)N1CCC(c3ccccc3)CC1)C2	DT40 TDP1 CPT 18µM, HT1080-NT tox inconclusive, IL-1B inflam inh -76, HT1080 IDH1KD tx inconclusive, DT40 TDP1 no CPT 21µM
COc1ccc(OC)c(NC(=O)c2c(NC(=O)CNCc3ccco3)sc3c2CCC3)c1	DT40 TDP1 no CPT 3.7µM
CC(C)(C)Cc1c(-c2ccccc2)nc2ccc(Br)cn12	DT40 TDP1 CPT inconclusive, DT40 TDP1 no CPT 23µM
CN(CC(=O)Nc1c(Cl)cccc1Cl)CC(=O)N1CCc2ccccc21	DT40 TDP1 CPT inconclusive, DT40 TDP1 no CPT inconclusive
COc1cc(/C=C2/C(=O)c3cccc([N+](=O)[O-])c3C2=O)c(Br)cc1O	DT40 TDP1 CPT 6.5µM, HT1080-NT tox inconclusive, HT1080 IDH1KD tx 18µM, DT40 TDP1 no CPT 5.2µM
O=C(CCN1C(=O)c2ccccc2S1(=O)=O)NCc1ccccc1Cl	none
CC(=O)c1cnc2nc(SCc3ccccc3)nn2c1C	none
COC(=O)C(C)Nc1cccc(Br)c1 (centres undefined)	none
CC(=O)Nc1cccc(-c2ccnc3c2CC(C)(C(=O)NCc2ccc(N(C)C)cc2)O3)c1 (centres undefined)	DT40 TDP1 CPT 3.3µM, HT1080-NT tox inconclusive, HT1080 IDH1KD tx 5.2µM, DT40 TDP1 no CPT 2.9µM
Cc1nc(N2N=C(c3ccc(Cl)cc3)CC2c2ccco2)sc1C(=O)N(C)C (centres undefined)	DT40 TDP1 CPT 21µM, IL-1B inflam inh inconclusive, HT1080 IDH1KD tx inconclusive, DT40 TDP1 no CPT 16µM
Cc1ccc(N=c2oc3cc(O)ccc3cc2C(N)=O)cc1	DT40 TDP1 CPT 8.2µM, HT1080-NT tox inconclusive, IL-1B inflam inh inconclusive, HT1080 IDH1KD tx inconclusive, DT40 TDP1 no CPT 7.3µM
CN(c1ccccc1)S(=O)(=O)c1cccc(NC(=O)CSc2n[nH]c(N)n2)c1	DT40 TDP1 CPT 9.2µM, DT40 TDP1 no CPT 9.2µM
CCCS(=O)(=O)N1CCCC(C(=O)NCCc2ccccc2)C1 (centres undefined)	none
